Screening results from PubChem.
Sampled rows, rich in hits. Any-hit rate of the full collection: about 1.8%.
H9c2 protect = myocardial damage modulation in H9c2 cells; H9c2 cardiomyocytes, H2O2 injury protection, ATPLite, 2 h; protection from H2O2 cell death, % at 20 µM; hit rate 0.63% among 360,000;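 active means compounds giving at least 50% protection of heart cells from peroxide-induced death in the single-dose screen, raw or plate-pattern-corrected value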;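 further: 0% = DMSO wells with peroxide and 100% = DMSO wells without peroxide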
HDAC3 inh = human HDAC3 inhibition. O15379. recombinant HDAC3, fluorogenic peptide/trypsin coupled, fluorescence. inhibition, % at 8.3 µM. hit rate 0.15% among 320,000; in the data active means inhibition above about 26%, passing the limit was not always enough; inconclusive means no clear call, values can overlap the other calls
GRK2 aptamer HTS = inhibitors of human GRK2 displacing RNA aptamer. P25098. bead flow cytometry, FAM-aptamer displacement from GRK2. inhibition of aptamer binding, % at 10 µM. hit rate 0.59% among 330,000. AID 488847;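 active means inhibition of aptamer binding above 40%, roughly 3 SD of noise, on plates passing a quality check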;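 further: median bead fluorescence of bound FAM aptamer so fluorescent compounds give negative values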
Target sequence (P25098 whole entry, looked up): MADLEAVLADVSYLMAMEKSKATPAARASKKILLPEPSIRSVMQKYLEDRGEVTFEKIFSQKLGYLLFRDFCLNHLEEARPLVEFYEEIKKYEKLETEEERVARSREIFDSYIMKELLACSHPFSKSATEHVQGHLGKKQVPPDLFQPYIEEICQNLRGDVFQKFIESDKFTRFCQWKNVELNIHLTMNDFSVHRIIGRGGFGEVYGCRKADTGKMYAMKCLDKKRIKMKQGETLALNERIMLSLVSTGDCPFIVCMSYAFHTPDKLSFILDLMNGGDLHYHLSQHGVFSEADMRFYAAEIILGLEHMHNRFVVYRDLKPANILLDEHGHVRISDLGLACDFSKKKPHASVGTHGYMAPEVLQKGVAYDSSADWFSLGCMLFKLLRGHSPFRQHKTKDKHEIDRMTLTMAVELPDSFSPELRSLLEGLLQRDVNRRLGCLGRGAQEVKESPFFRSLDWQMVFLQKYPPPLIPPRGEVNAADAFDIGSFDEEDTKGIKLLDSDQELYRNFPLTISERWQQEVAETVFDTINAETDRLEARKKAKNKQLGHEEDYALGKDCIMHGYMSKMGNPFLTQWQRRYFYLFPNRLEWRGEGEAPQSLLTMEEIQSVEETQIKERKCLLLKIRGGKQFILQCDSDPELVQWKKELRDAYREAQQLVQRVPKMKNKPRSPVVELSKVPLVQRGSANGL
Neddylation inh = inhibitors of human cullin neddylation. P61081+Q13564. TR-FRET cullin neddylation, biochemical. inhibition, % at 25 µM. hit rate 0.58% among 360,000; in the data active means inhibition above about 36%
Neddyl conf = confirmation of human cullin neddylation inhibitors. shares compounds with Neddylation inh. hit rate 13% among 1,800. calls only at 25 µM. TR-FRET cullin neddylation biochemical assay; in the data active means inhibition above about 40%;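 further: neddylation substrate is the cullin 1 ring ligase complex with SKP2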
Active calls of the source: *; i = inactive; ? = inconclusive; . = no result shown; + = active, no number.

SMILES	H9c2 protect	HDAC3 inh	GRK2 aptamer HTS	Neddylation inh	Neddyl conf
CCOc1cc(/C=C/C(=O)Nc2ccc(C(=O)NCCN(CC)CC)cc2)ccc1OCC(C)C	-26.6	3.0	0.0	53.8*	+
Cc1cc(SCC(=O)c2ccccc2)nc(=O)[nH]1	-3.3	45.1*	1.0	-18.5	.
O=C(Cn1c2[n+](c3ccc(C(F)(F)F)cc31)CCCCC2)c1ccc2c(c1)OCCO2	-0.7	?	0.0	6.7	.
O=S1(=O)c2ccc(Br)cc2N2CCC[C@H]2CN1Cc1ccccc1	-6.2	.	0.0	-5.3	.
CC12CCC3c4ccc(O)cc4CCC3C1CC(=NO)C2O (stereo unspecified)	2.9	.	.	3.9	.
CC(=O)N1CCC(=NNc2ccnc3cc(Cl)ccc23)CC1	3.1	-7.6	0.0	3.1	.
Cc1ccc(-n2nc(C)c(/C=N/n3c(C)n[nH]c3=S)c2Cl)cc1	-7.6	4.6	0.0	46.0*	i
CCCCn1c(=NC(=O)c2cccnc2)c(C#N)cc2c(=O)n3cccc(C)c3nc21	54.3*	-16.9	0.0	.	.
CCCc1c(C(=O)N/N=C/c2ccc3c(c2)OCO3)nnn1-c1nonc1N	-4.8	.	.	41.8*	i
O=C(C1=C[C@H](c2coc3ccccc3c2=O)C[C@H](OCCCCO)O1)N1CCN(Cc2ccc3c(c2)OCO3)CC1	3.9	0.0	.	-20.9	.
CCOc1ccc2nc(N=NC3=C(O)CC(C)(C)CC3=O)sc2c1	50.8*	9.6	0.0	-77.9	.
COc1ccc([C@@]23Oc4cc(OC)cc(OC)c4[C@]2(O)[C@H](O)[C@H](C(=O)N(C)C)[C@H]3c2ccccc2)cc1	1.1	.	.	-11.6	.
Cc1cc(C)n2nc(C(=O)N3CCCC(Nc4ccc(C(C)C)cc4)C3)cc2n1 (stereo unspecified)	2.6	-4.0	4.0	26.8	.
CC(=O)Oc1ccc(-c2ccc(C(=O)OCC(=O)N(C)CC(=O)Nc3ccccc3Cl)cc2)cc1	9.9	-2.4	10.0	55.6*	i
CNC(=S)NNC(=O)c1sccc1OCc1ccc(Cl)cc1Cl	0.3	7.2	0.0	-9.6	.
CCN(CC)c1ccc2cc(C(N)=O)c(=O)oc2c1	-2.5	3.7	7.0	48.1*	.
C/C(=N/Nc1nc(C)c(C)s1)c1cccc([N+](=O)[O-])c1	25.5	-1.2	0.0	-24.0	.
Cn1c2ccccc2c2c(C(=O)N3CCN(C(=O)c4ccco4)CC3)cn(C3CCCCC3)c(=O)c21	43.5	-12.6	1.0	44.7*	i
CCCc1cc(-n2cnc3ccccc32)n2c(nc3ccccc32)c1C#N	6.8	0.6	1.0	42.1*	i
CCOC(=O)c1ccc(NC(=O)COc2cc(=O)n(CC)c3ccccc23)cc1	9.1	2.8	4.0	i	.
C=CC[C@@H](CC(=O)N[C@@H](CO)Cc1ccccc1)C(=O)N[C@H](COC(=O)[C@@H](CC=C)CC(=O)OC(C)(C)C)Cc1ccccc1	-15.5	-19.9	0.0	3.2	.
COC(=O)C1=CN(c2ccc(C(C)(C)C)cc2)C(N)=C(C#N)C1c1cccc([N+](=O)[O-])c1 (stereo unspecified)	.	.	.	-5.9	.
c1ccc(-c2cc(N3CCOCC3)nc3ccccc23)cc1	-7.9	0.3	0.0	46.5*	i
N=c1c(C(=O)NCc2ccco2)cc2c(=O)n3ccccc3nc2n1Cc1ccccc1	13.0	-31.9	2.0	.	.
Cn1c(=O)c2nc(-c3ccccc3)c(-c3ccccc3)nc2n(C)c1=O	5.3	-8.4	.	51.7*	i
SMILES	H9c2 protect	HDAC3 inh	GRK2 aptamer HTS	Neddylation inh	Neddyl conf
N#CCCn1cc(CNC2CCC(O)CC2)c2ccccc21 (stereo unspecified)	-3.3	2.5	0.0	-3.6	.
CC(C)[C@H](NC(=O)c1ccc(Cl)cc1Cl)C(=O)OCc1nc2ccsc2c(=O)[nH]1	17.7	.	.	-3.5	.
O=C(NC(=S)NNC(=O)[C@H]1C[C@@H]1c1ccccc1)c1ccc(F)cc1	7.8	-0.7	2.0	0.3	.
O=C(CN1CCOCC1)N/N=C/c1c(O)ccc2ccccc12	69.1*	-0.6	1.0	-6.2	.
COc1cccc(COC(=O)C2CCN(C(=O)c3ccc(F)cc3)CC2)c1OC	-8.6	-2.0	0.0	0.7	.
CCOc1ccc(CCNC(=O)C(O)c2ccccc2)cc1 (stereo unspecified)	1.1	9.3	3.0	2.5	.
COc1ccc(CC(=O)N(Cc2ccccc2)c2ccccc2)cc1S(=O)(=O)N1CCOCC1	69.0*	-1.0	0.0	2.5	.
N#Cc1cc(N2CCOCC2)nc2ccccc12	-2.6	-5.5	0.0	36.2*	i
CN(C(=O)c1cccc(NC(=O)c2ccco2)c1)c1ccccc1	-1.2	1.7	0.0	-0.8	.
COc1ccc(-c2cc(C(F)(F)F)nc(-n3ccnc3)n2)cc1	3.9	-2.3	0.0	45.1*	i
Cc1ccc(SCC(=O)Nc2ccc(N3CCN(C)CC3)c(F)c2)c(C)c1	-1.3	-0.1	0.0	-7.7	.
CC1(C)CC2(CCO1)C(Nc1ccccc1)=NC(=S)N2CC(N)=O (stereo unspecified)	-0.7	3.5	1.0	36.3*	i
COc1ccccc1N(CC(=O)NCCSCc1cccc(C)c1)S(=O)(=O)c1ccccc1	6.4	-1.5	0.0	-2.2	.
COc1ccc(CN2CCN(C(=O)CCC(=O)c3ccc(C)s3)CC2)cc1OC	13.4	?	0.0	2.5	.
Cc1sc2nc(CSCC(=O)Nc3c(F)cccc3F)[nH]c(=O)c2c1C	27.0	2.8	1.0	4.9	.
O=C1CSC(c2cn(-c3ccccc3)nc2-c2cc3ccccc3oc2=O)N1Cc1cccnc1 (stereo unspecified)	28.5	-6.9	12.0	41.6*	i
CCC(=O)N(Cc1ccco1)Cc1cc2cc3c(cc2[nH]c1=O)OCO3	3.5	-2.1	0.0	40.8*	i
CCN(CC)c1ccc(NC(=O)Nc2cccc3ccccc23)cc1	-2.1	-1.5	0.0	44.4*	i
COc1cccc2[nH]c(C(=O)NC(C)c3ccccc3)cc12 (stereo unspecified)	-5.5	-26.4	0.0	.	.
Cn1nc(C(F)(F)F)c(-c2cccc(C(F)(F)F)c2)c1NC(=O)c1nccnc1C(=O)O	2.8	4.2	1.0	0.6	.
Cc1ccc2nc3ccc(N4CCN(C)CC4)nn3c(=O)c2c1	-8.3	-13.5	2.0	.	.
Nc1ccc(C(=O)N/N=C/c2cn(Cc3ccccc3F)c3ccccc23)cc1	-6.1	0.2	0.0	38.3	.
CCC(=O)Nc1nnc(/C=C/c2ccccc2)s1	-2.8	3.8	1.0	46.6*	i
Cc1oc(-c2cccs2)nc1CN1CCC(c2ccccc2)CC1	3.2	-0.2	0.0	18.5	.
O=C(C[C@@H]1C/C=C/CC[C@H](Cc2ccc(F)cc2)C(=O)OCCNC1=O)N[C@H](CO)Cc1ccccc1	-5.9	-2.4	0.0	1.9	.
SMILES	H9c2 protect	HDAC3 inh	GRK2 aptamer HTS	Neddylation inh	Neddyl conf
Cc1cccc(C)c1NC(=O)C(C1CC1)n1c(=O)c(-c2ccccc2)nc2ccccc21 (stereo unspecified)	.	.	.	54.9*	+
CCN(CC)CCN(Cc1cc2cc3c(cc2[nH]c1=O)OCO3)C(=S)NCc1ccco1	18.4	-2.8	0.0	24.3	.
Cn1nc(C(F)(F)F)c(-c2cccc(C(F)(F)F)c2)c1NC(=O)c1ccco1	2.6	10.6	1.0	42.7*	i
COc1ccc(CC2(CO)CCN(CC3=Cc4cc(Cl)ccc4OC3)CC2)cc1	-23.4	-14.3	4.0	-8.9	.
O=S(=O)(Nc1nc2ccccc2nc1N1CCc2ccccc2C1)c1ccc(Br)cc1	-5.6	-36.7	0.0	60.7*	.
NC(=O)N/N=C\c1cc(Br)ccc1O	-10.0	-2.0	6.0	41.3*	i
COc1ccc(C(=O)NC(=S)NNC(=O)[C@H]2C[C@@H]2c2ccccc2)cc1OC	36.1	6.4	1.0	39.4*	i
